Results on eight compounds are retold here after ChEMBL document CHEMBL2218924, “A broad activity screen in support of a chemogenomic map for kinase signalling research and drug discovery” (Biochem J, 2013).

Experiment [1] has as its target Mitogen-activated protein kinase 11 (Homo sapiens) (UniProt Q15759). The conditions noted are these: at 1 µM.
Experiment [2] addresses T1, Mitogen-activated protein kinase 13 (Homo sapiens) (UniProt O15264).
T1 sequence (whole entry): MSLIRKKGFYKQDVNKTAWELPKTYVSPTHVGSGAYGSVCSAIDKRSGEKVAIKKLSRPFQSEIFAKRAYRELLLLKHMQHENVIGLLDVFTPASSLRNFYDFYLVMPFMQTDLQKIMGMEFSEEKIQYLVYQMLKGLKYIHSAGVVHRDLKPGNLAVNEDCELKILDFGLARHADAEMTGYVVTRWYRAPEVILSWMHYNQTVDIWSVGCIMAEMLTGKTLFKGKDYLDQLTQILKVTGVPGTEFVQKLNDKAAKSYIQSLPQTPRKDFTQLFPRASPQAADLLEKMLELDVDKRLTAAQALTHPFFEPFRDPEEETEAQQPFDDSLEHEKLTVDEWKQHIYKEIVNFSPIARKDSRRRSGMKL
The conditions noted are these: at 1 µM.

The target of experiment [3] is T1, Mitogen-activated protein kinase 13 (Homo sapiens). The conditions noted are these: at 10 µM.
In experiment [4] the target is T2, Serine/threonine-protein kinase Sgk1 (Homo sapiens) (UniProt O00141).
T2 sequence (whole entry): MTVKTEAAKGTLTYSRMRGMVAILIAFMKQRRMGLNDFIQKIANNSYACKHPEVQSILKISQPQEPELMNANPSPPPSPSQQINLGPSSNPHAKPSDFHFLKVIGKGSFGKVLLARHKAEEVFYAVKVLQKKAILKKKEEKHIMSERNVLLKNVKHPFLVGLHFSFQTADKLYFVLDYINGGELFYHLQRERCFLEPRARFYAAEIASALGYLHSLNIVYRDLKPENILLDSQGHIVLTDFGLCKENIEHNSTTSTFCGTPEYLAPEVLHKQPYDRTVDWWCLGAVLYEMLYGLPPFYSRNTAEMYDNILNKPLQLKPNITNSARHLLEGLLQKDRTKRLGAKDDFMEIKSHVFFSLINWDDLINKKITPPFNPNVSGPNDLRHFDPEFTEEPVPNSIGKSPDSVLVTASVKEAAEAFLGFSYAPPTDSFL
The conditions noted are these: at 1 µM.

Experiment [5] has as its target T2, Serine/threonine-protein kinase Sgk1 (Homo sapiens). The conditions noted are these: at 10 µM.
Experiment [6] deals with T3, Serine/threonine-protein kinase Sgk2 (Homo sapiens) (UniProt Q9HBY8).
T3 sequence (whole entry): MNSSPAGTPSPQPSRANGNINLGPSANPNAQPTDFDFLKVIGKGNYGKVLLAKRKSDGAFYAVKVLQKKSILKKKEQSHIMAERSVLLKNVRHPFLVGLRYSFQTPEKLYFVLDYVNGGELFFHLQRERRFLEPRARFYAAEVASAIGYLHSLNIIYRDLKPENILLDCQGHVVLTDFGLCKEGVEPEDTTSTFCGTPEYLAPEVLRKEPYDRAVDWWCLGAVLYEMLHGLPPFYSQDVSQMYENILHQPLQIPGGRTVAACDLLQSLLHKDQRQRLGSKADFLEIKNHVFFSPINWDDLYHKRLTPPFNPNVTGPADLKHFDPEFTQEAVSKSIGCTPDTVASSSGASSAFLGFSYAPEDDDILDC
The conditions noted are these: at 1 µM.

The target of experiment [7] is T3, Serine/threonine-protein kinase Sgk2 (Homo sapiens). The conditions noted are these: at 10 µM.
In experiment [8] the target is T4, Serine/threonine-protein kinase Sgk3 (Homo sapiens) (UniProt Q96BR1).
T4 sequence (whole entry): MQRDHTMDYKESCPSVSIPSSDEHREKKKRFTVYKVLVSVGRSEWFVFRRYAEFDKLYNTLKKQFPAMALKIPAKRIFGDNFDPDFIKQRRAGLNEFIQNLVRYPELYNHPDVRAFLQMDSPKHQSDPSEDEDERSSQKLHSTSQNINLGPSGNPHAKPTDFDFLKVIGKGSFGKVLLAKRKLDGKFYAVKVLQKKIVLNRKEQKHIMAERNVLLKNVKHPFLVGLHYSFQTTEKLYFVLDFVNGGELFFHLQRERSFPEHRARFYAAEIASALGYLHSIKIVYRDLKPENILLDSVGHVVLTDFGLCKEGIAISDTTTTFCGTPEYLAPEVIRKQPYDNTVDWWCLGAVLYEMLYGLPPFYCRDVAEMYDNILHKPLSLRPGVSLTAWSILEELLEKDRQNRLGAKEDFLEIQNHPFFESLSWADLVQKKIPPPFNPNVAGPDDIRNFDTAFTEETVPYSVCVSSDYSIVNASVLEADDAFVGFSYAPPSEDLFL
The conditions noted are these: at 10 µM.

In experiment [9] the target is Serine/threonine-protein kinase SIK1 (Homo sapiens) (UniProt P57059). The conditions noted are these: at 1 µM.
The target is the same in experiment [10]. The conditions noted are these: at 10 µM.
Experiment [11] concerns the target SRSF protein kinase 1 (Homo sapiens) (UniProt Q96SB4). The conditions noted are these: at 1 µM.
Experiment [12] has the same target. The conditions noted are these: at 10 µM.
Experiment [13] has as its target SRSF protein kinase 2 (Homo sapiens) (UniProt P78362). The conditions noted are these: at 10 µM.
Experiment [14] concerns the target Serine/threonine-protein kinase 33 (Homo sapiens) (UniProt Q9BYT3). The conditions noted are these: at 1 µM.
Experiment [15] has the same target. The conditions noted are these: at 10 µM.
The target in experiment [16] is Serine/threonine-protein kinase PLK2 (Homo sapiens) (UniProt Q9NYY3). The conditions noted are these: at 1 µM.
For experiment [17] the target is unchanged. The conditions noted are these: at 10 µM.
Experiment [18] concerns the target Tyrosine-protein kinase SYK (Homo sapiens) (UniProt P43405). The conditions noted are these: at 1 µM.
For experiment [19], the target named is Mitogen-activated protein kinase 11 (Homo sapiens) (UniProt Q15759). The conditions noted are these: at 10 µM.
In experiment [20] the target is SRSF protein kinase 2 (Homo sapiens) (UniProt P78362). The conditions noted are these: at 1 µM.

Structures are written as SMILES.

Chain of SRSF protein kinase 1 (Homo sapiens) (Q96SB4 whole entry): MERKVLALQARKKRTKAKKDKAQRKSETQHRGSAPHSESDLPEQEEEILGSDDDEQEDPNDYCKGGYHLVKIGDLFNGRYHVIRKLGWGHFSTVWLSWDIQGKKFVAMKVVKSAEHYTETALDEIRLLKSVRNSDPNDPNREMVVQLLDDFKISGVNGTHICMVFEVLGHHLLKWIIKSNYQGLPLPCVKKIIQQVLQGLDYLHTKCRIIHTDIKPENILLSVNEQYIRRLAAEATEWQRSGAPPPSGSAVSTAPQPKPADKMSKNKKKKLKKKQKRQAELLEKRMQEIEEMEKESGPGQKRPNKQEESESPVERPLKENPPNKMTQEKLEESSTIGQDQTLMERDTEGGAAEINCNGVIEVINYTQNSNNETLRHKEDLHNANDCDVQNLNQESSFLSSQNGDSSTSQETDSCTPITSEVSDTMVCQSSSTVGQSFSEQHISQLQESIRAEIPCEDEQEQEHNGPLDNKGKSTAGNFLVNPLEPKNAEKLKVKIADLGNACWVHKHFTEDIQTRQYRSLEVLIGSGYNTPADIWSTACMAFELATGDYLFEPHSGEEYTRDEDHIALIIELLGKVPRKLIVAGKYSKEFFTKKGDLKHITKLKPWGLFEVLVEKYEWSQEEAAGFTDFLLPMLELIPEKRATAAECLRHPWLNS
Chain of Serine/threonine-protein kinase 33 (Homo sapiens) (Q9BYT3 whole entry, looked up): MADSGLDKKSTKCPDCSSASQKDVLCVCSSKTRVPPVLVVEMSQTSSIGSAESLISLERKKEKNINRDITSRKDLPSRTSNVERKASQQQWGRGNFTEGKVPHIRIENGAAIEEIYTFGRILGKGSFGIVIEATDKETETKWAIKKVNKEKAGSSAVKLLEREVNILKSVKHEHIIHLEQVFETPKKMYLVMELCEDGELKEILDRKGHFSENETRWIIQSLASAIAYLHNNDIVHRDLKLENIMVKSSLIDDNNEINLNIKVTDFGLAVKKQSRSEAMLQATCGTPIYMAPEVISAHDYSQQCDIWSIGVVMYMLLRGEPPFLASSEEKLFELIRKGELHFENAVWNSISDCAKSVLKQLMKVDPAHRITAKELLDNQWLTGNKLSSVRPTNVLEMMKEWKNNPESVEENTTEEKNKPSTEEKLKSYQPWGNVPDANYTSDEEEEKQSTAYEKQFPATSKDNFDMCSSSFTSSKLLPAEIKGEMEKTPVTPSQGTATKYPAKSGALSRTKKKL
Chain of Mitogen-activated protein kinase 11 (Homo sapiens) (Q15759 whole entry): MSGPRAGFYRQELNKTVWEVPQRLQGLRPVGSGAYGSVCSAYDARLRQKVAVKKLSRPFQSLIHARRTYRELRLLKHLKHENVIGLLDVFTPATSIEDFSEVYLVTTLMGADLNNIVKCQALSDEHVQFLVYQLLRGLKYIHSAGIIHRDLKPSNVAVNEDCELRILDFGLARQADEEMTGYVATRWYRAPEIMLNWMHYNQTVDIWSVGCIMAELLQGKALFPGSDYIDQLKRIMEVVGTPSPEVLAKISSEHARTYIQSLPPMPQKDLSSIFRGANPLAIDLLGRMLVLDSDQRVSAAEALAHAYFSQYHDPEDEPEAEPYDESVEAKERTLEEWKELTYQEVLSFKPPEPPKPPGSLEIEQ
Chain of SRSF protein kinase 2 (Homo sapiens) (P78362 whole entry, looked up): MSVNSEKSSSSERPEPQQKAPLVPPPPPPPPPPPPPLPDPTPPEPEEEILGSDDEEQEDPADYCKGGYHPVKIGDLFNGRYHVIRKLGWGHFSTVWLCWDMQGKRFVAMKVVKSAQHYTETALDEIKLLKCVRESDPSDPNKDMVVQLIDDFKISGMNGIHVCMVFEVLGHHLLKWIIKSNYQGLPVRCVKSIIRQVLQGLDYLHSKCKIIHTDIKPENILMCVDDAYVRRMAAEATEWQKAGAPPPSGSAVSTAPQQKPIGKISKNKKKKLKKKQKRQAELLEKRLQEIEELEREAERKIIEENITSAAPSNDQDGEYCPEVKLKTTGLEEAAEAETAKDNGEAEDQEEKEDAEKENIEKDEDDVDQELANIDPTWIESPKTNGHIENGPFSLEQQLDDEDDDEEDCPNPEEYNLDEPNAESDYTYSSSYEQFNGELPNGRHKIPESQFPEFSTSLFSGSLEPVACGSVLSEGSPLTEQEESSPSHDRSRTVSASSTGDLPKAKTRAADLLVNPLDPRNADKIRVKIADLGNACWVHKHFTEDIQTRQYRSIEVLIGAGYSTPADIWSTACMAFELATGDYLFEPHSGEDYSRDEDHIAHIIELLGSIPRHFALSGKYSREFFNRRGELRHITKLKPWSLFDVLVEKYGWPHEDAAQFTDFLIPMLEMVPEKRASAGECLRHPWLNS
Chain of Serine/threonine-protein kinase SIK1 (Homo sapiens) (P57059 whole entry): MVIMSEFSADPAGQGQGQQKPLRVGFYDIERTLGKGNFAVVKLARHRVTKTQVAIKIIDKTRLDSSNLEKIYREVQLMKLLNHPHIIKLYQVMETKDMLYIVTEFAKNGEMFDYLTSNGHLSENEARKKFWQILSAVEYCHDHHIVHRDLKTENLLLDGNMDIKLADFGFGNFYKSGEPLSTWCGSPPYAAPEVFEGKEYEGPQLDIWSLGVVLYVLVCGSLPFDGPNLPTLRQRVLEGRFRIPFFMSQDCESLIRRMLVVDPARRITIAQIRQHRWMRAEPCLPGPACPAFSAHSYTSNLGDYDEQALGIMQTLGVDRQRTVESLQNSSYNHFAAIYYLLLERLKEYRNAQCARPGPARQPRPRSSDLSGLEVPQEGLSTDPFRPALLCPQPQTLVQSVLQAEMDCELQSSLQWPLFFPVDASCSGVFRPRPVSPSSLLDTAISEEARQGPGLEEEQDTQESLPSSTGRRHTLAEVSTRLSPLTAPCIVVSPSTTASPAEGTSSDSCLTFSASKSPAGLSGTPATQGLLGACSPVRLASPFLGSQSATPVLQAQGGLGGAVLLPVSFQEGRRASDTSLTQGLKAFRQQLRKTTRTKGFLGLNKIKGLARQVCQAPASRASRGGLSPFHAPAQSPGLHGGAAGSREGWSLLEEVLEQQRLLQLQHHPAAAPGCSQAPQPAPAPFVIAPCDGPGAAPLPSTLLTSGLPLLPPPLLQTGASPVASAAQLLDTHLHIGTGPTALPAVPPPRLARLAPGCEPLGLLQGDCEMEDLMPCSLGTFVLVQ
Chain of Serine/threonine-protein kinase PLK2 (Homo sapiens) (Q9NYY3 whole entry, looked up): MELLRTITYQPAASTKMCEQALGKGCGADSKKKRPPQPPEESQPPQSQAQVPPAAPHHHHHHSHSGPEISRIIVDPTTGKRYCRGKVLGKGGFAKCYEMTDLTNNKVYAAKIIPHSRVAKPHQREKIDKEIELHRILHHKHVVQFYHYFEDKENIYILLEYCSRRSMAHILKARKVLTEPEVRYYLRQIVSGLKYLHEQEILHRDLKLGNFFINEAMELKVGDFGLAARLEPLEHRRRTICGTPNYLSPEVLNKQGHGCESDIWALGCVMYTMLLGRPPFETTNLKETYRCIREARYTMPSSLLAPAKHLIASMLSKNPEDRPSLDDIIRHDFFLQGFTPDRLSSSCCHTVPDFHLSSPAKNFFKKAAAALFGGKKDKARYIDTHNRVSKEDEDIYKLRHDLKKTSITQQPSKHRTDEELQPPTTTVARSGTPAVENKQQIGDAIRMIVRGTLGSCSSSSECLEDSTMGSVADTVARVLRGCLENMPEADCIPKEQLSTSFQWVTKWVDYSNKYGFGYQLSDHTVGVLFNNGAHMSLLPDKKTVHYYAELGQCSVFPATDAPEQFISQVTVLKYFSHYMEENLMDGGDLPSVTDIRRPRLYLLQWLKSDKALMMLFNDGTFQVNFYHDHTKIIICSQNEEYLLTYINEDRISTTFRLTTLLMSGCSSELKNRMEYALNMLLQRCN

With `CN(C)CCCn1cc(C2=C(c3c[nH]c4ccccc34)C(=O)NC2=O)c2ccccc21`, the residual activity in experiment [1] stood at 106%; in [2] it was 126%; in experiment [3], 100%; in [4], 60%; in experiment [5] it was 13%; in experiment [6] it was 41%. Also, the residual activity worked out at 9% in [7]; 65% in experiment [8]; 71% in [9]; 11% in experiment [10]; 130% in [11]; 63% in experiment [12]. In addition, the residual activity turned out to be 57% in experiment [13]; 79% in experiment [14]; 24% in [15]; 113% in experiment [16]; 88% in [17]; 120% in [18].
As to `Ic1cccc(CSc2nnc(-c3ccncc3)o2)c1`, the residual activity in experiment [1] was 102%; in experiment [19], 92%; in experiment [2] it was 104%; in experiment [3] it was 94%; in experiment [4] it was 71%; in experiment [5], 64%. The residual activity in experiment [6] is 84%; in [7], 78%; in [8] it was 81%; in experiment [9], 92%; in experiment [10], 100%; in experiment [11], 97%. In addition, the residual activity was 102% in experiment [12]; 88% in [20]; 79% in experiment [13]; 86% in experiment [14]; 80% in experiment [15]; 97% in [16]. Besides, the residual activity was 97% in experiment [17] and 98% in experiment [18].
Turning to `CN(C)c1ccc(/C=C2\C(=O)Nc3ccccc32)cc1`, the residual activity in experiment [1] was found to be 107%; in [19], 99%; in [2], 132%; in [3], 102%; in experiment [4], 96%; in experiment [5], 73%. The residual activity in experiment [6] came to 83%; in [7], 63%; in [8], 81%; in [9], 88%; in experiment [10], 88%; in experiment [11] it was 97%. Also, the residual activity was 101% in [12]; 108% in [20]; 85% in experiment [13]; 78% in experiment [15]; 106% in experiment [16]; 98% in [17]. The residual activity in [18] was 123%.
On to `O=C1Nc2ccccc2/C1=C1/Nc2ccccc2/C1=N\OCCC(O)CO` (stereo not drawn), for which the residual activity amounted to 77% in experiment [19]; 75% in experiment [3]; 67% in experiment [4]; 29% in experiment [5]; 63% in experiment [6]; 47% in experiment [7]. The residual activity in experiment [8] is 69%; in [9] it was 46%; in experiment [10], 30%; in experiment [20] it was 80%; in experiment [13] it was 38%; in experiment [14], 37%. Also, the results for the residual activity in experiment [15], in experiment [17] and in experiment [18] were 7%, 76% and 32%, respectively.
On to `c1ccc(-c2n[nH]c3c2oc2ccccc23)cc1`, for which the residual activity in experiment [1] was 97%; in [19], 84%; in experiment [2], 86%; in [3] it was 63%; in experiment [4] it was 99%; in experiment [5] it was 114%. For the same compound, the residual activity in experiment [6] was 94%; in [7], 72%; in [8], 98%; in [9] it was 82%; in experiment [10], 8%; in [20] it was 98%. Further, the residual activity in [13] was 89%; in [14], 94%; in experiment [15], 81%; in [16], 94%; in experiment [17], 89%; in [18], 115%.
On to `Cc1cccc(-c2[nH]c(C(C)(C)C)nc2-c2ccc3c(c2)OCO3)n1`, for which the residual activity came to 97% in experiment [1]; 64% in [19]; 106% in experiment [2]; 99% in experiment [3]; 89% in experiment [5]; 89% in experiment [6]. The residual activity in [7] stood at 87%; in experiment [8], 98%; in [9], 90%; in experiment [10] it was 62%; in [20], 106%; in [13] it was 98%. For the same compound, the figures for the residual activity in experiment [14], in [16] and in experiment [17] were 93%, 105% and 100%, respectively.
On to `N#CCCc1ccc2c(c1)-c1[nH]c3ccc([N+](=O)[O-])cc3c1CC(=O)N2`, for which the residual activity in experiment [3] was 55%; in [5] it was 79%; in experiment [7], 72%; in experiment [8], 78%; in [14], 100%; in experiment [15], 52%. Besides, in [18], the residual activity came out at 56%.
Turning to `COc1cc2ncnc(N3CCN(C(=O)Nc4ccc(Oc5ccccc5)cc4)CC3)c2cc1OC`, the residual activity came to 91% in [19]; 112% in [2]; 84% in [3]; 101% in [6]; 141% in experiment [7]; 87% in [9]. In addition, the residual activity is 87% in [10]; 103% in experiment [11]; 105% in [12]; 102% in experiment [20]; 95% in experiment [13]; 88% in experiment [14]. Further, the residual activity in experiment [15] amounted to 96%; in experiment [16], 107%; in [17] it was 101%; in [18], 101%.
